Compounds with a hit are over-represented: about 0.34% of the library has one in this group of screens.
Vif-A3F inh: qHTS for Inhibitors of Vif-A3F Interactions: qHTS; HeLa A3F-eYFP + Vif (tagged APOBEC3F with the HIV-1 protein that degrades it), YFP fluorescence increase; Potency, µM (series often up to 46.1 µM), for inactives: top-dose activity, negative = active; 0.2% of 390,000 active; AID 602313, 2012; further: % of control where 0% means no effect; nearly all actives have a fitted effect of over 65% in size
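HeLa cells stably expressing A3F-eYFP plus Vif, plated and incubated overnight at 37 deg C, then exposed to compounds overnight at 37 deg C. Blocked degradation read as raised yellow fluorescence (Ex 488/Em 500-530).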
Vif-A3G inh: qHTS for Inhibitors of Vif-A3G Interactions: qHTS; HeLa A3G-eYFP + Vif (tagged APOBEC3G with the HIV-1 protein that degrades it), YFP fluorescence, overnight; Potency, µM (top dose mostly 46.1 µM), without a hit: top-dose activity, negative = active, hits mostly inhibitors; 0.076% of 410,000 active; further: on the % scale 0 is the no-effect control and ±100 the full control effect; nearly all actives have a fitted effect of over 60% in size
Target sequence (Q9HC16 whole entry, looked up): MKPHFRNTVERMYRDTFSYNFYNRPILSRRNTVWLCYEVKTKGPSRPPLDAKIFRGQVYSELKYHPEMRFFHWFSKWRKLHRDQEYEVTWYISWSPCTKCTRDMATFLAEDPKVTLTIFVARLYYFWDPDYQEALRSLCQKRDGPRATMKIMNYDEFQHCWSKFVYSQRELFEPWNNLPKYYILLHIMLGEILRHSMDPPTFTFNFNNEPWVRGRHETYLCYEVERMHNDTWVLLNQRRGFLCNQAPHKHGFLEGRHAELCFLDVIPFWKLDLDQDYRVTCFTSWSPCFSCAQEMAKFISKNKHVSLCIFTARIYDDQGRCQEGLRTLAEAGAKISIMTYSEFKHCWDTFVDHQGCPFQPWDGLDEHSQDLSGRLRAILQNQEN
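HeLa cells stably expressing Vif and C-terminally eYFP-tagged A3G, seeded overnight at 37 deg C, then exposed to compound by pintool overnight at 37 deg C. Rise in yellow fluorescence (Ex 488/Em 500-530, Acumen) marks blocked Vif-driven A3G degradation.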
Epigenetic reg: Quantitative High-Throughput Screen for Regulators of Epigenetic Control; murine LDR cells, GFP reporter derepression, 30 h; Potency, µM (doses to about 53.9 µM), without a hit: at the top dose GFP activation, most hits filed as activators; 0.2% of 280,000 active; further: % of control where 0% means no effect; nearly all actives have a fitted effect of over 60% in size
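Murine LDR cells bearing a silenced CMV-driven GFP reporter were exposed to compound for 30 h at 37 C. After PBS washes, GFP-positive cells (20-120 um objects) counted by laser-scanning microplate cytometry.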
The depositor's hits bear a star; ? = inconclusive; nt = no result given. The call rests on the fitted dose curve; in most records, active means well fitted curve in the direction sought with a large enough effect; inconclusive means small, poorly fitted or top-dose-only effect, or another doubt; inactive means no such curve, though single readings can be large; an effect the other way counts as inactive or inconclusive. Potency means the concentration at half of the fitted maximal effect.

SMILES	Vif-A3F inh	Vif-A3G inh	Epigenetic reg
Cn1c(SCC(=O)N2CCOCC2)ncc(C(=O)Nc2ccc(F)cc2)c1=O	3%	-4%	?
CCc1ccccc1NC(=O)c1noc2c1CC(C(C)(C)C)CC2 (stereo not given)	-2%	3%	-2%
CC(=O)CC1OC(=O)C(Br)=C1NCc1ccccc1 (stereo not given)	?	-21%	7.9µM*
CCN1C/C(=C/c2cccs2)c2nc3ccccc3c(C(=O)O)c2C1	-9%	0%	-1%
CCOc1ccc(/C=C/c2nc(C#N)c(NC3CCCCC3)o2)cc1	-5%	-11%	-2%
COc1cc(/C=C2\SC(=S)N(NC(=O)c3ccccc3OC)C2=O)ccc1O	22µM*	-3%	nt
CCC1CCc2c(sc(NC(=O)C3c4ccccc4Oc4ccccc43)c2C(=O)OC)C1 (stereo not given)	-4%	-3%	-1%
CSC1=NSC2=NC(=O)/C(=C\c3coc4ccccc4c3=O)C(=N)N12	?	?	-3%
S=C(NCc1ccco1)Nc1ccc(Cl)cn1	25µM*	-1%	nt
Cn1cc(/C=C/c2ccnc3ccccc23)c2ccccc21	nt	10µM*	nt
O=S(=O)([N-]c1nc2ccccc2nc1-[n+]1ccccc1)c1ccccc1	?	1%	1%
COc1ccccc1/C=C1\Cc2ccccc2C1=O	4%	1%	1%
CCOC(=O)/C=C/c1ccc2c(c1)S(=O)(=O)N(C1CCCC1)[C@H]2CC(=O)OCC	nt	3%	nt
O=C1c2ccccc2C(=O)c2c(Nc3ccc(CCO)cc3)ccc(O)c21	-1%	-1%	1%
CC(C)(C)n1ncc2c(=O)n(Cc3ccc(F)c(F)c3F)cnc21	nt	0%	nt
Cc1cc(/C=C2\SC(=S)N(C)C2=O)c(C)n1-c1ccccc1O	11µM*	?	nt
COc1ccc(-c2nn3c(-c4cc(-c5ccccc5)n[nH]4)nnc3s2)cc1	nt	-1%	nt
COc1ccc(N2CCN(S(=O)(=O)c3ccc(OC)cc3)CC2)cc1	1%	2%	-2%
COc1ccc(NC(=O)CSc2ncc3c(n2)-c2ccccc2N(Cc2ccc(C)cc2)S3(=O)=O)cc1Cl	-1%	4%	8%
COc1ccc(CNCc2c(C(=O)O)c(C)n(Cc3ccccc3C)c2C)c(OC)c1	0%	9%	4%
CCOC(=O)N1CCc2c(sc3c2c(=O)n(-c2ccc(CC)cc2)c(=O)n3Cc2ccc(F)cc2Cl)C1	11%	0%	0%
CC(=O)Nc1ccc(S(=O)(=O)N2CCC(c3nnnn3-c3ccccc3)CC2)cc1	-9%	-3%	-5%
O=C1/C(=C\c2cccc(O)c2O)SC(=S)N1Cc1ccccc1	0%	-12%	nt
COc1ccc(N=Cc2oc3ccc4ccccc4c3c2O)cc1	7.9µM*	8.9µM*	?
CCCOCc1ccc(O)c2ncccc12	16%	-7%	3.5µM*
SMILES	Vif-A3F inh	Vif-A3G inh	Epigenetic reg
COc1cccc(CNC(=O)c2cc3n(n2)CCCN(Cc2ccc(C)cc2)C3=O)c1OC	1%	0%	-3%
O=C1/C(=C/c2ccncc2)SC(=S)N1Cc1ccccc1	12%	?	16µM*
O=C(Nc1ccc(N2CCOCC2)cc1)c1cccc2ccccc12	-2%	10µM*	nt
O=C(C1COc2ccccc2O1)N1CCN(c2nc3ccc(F)cc3s2)CC1 (stereo not given)	3%	6%	4%
CC(=O)NCc1nc2cccnc2n1Cc1ccccc1	11%	-6%	0%
COc1ccc(C=C2SC(=O)NC2=O)cc1OC	-9%	-11%	nt
COc1cc2cc3c(N)c(C(=O)NCc4ccco4)sc3nc2cc1OC	13%	-27%	-7%
COc1cc(/C=C2\SC(=S)N(CCC(=O)Nc3ccccn3)C2=O)cc(OC)c1OC	25µM*	-21%	nt
O=C(NCc1ccco1)c1cnc2ccccn2c1=O	-6%	2%	0%
CC[n+]1c(C=C2C=C(C)OC(C)=C2)sc2ccccc21	?	5.6µM*	7.9µM*
CCCOCc1cc(CN2CCN(c3ccccc3OC)CC2)c(O)c2ncccc12	?	-1%	3.5µM*
CCCn1nc(NC(=O)CC)c2cc3cccc(C)c3nc21	-1%	-2%	nt
COC(=O)c1ccc(NC(=O)CC2C(=O)N(c3cccc(C)c3)C(=O)N2C2CCCC2)cc1 (stereo not given)	9%	3%	-2%
CCOC(=O)N1CCc2c(sc3c2C(=O)NC(c2ccccc2)N3)C1 (stereo not given)	0%	-22%	6%

Screens from PubChem BioAssay.
